The text below walks through data of ChEMBL document CHEMBL4513216, “Probing the Open Global Health Chemical Diversity Library for Multistage-Active Starting Points for Next-Generation Antimalarials” (ACS Infect Dis, 2020).

Out of some 69,000 compounds screened, about 8,600 (12%) showed an effect of 50% or more. What follows is part of a selection rich in strong results, with near analogues and random picks from the rest.

The experiment concerns Plasmodium berghei. In words: Screen against P. berghei liver stage (PbLuc), transformed with Luciferase, at 10uM. It is filed as functional, HepG2. The note with it: tested at 10 uM.
As to `CC1c2ncc(COc3cccnc3)n2CCN1C(=O)C1=CCCCC1` (stereo not given), the INHIBITION was -6.23%.

`Cc1noc(C)c1CN(C)C(=O)NC1CCC(O)CC1` (stereo not given): the INHIBITION was 40.15%.

As to `CN1CCN(C(=O)c2cc[nH]c(=O)c2)Cc2ccccc21`, the INHIBITION is recorded as 20%.

Regarding `Cc1ccc(N2CCc3sc(C(=O)NCCN4CCCC4)cc32)nn1`, the INHIBITION was determined as -15.2%.

As to `Cc1cc(CN2CCN(C(=O)NCCc3csc(C)n3)CC2)on1`, the INHIBITION is given as -43.5%.

For `COc1cc(N2C[C@H]3CN(CCN4CCCC4)C(=O)[C@H]3C2)ncn1`, the INHIBITION worked out at 17.2%.

As for `CN1CCC(Cc2cccc(-c3cc(F)ccc3C(=O)O)n2)CC1`, the INHIBITION is reported as 23.4%.

As for `c1cc(CN2CCC3(CCOCC3COCC3CC3)CC2)ccn1` (stereo not given), the INHIBITION was -20.8%.

Consider `COCCN1C[C@H]2CCN(c3ncccn3)CC[C@H]2S1(=O)=O`, for which the INHIBITION turned out to be 82.9%.

With `COc1c(Br)c(C(=O)NC2CCCC2)nn1C`, the INHIBITION is given as 71.4%.

As to `Cc1csc(N2CCN(C(=O)c3ccc(C)s3)CC2)n1`, the INHIBITION is reported as 2.3%.

On to `CC(C)CC(C)NC1CCN(c2ccc(-c3cscn3)cc2)CC1` (stereo not given), for which the INHIBITION is reported as 45.2%.

Turning to `CC(=O)c1ccc(N2CCN(C(=O)NCc3cc[nH]n3)CC2)cc1`, the INHIBITION was 48.4%.

As for `Cc1ccc(CN2CC[C@@H](O)[C@@H]2Cc2cnn(C)c2)o1`, the INHIBITION is 22.9%.

On to `CN(C)[C@@H]1CCN(c2ncccn2)[C@H]1Cc1ccncc1`, for which the INHIBITION is listed as 26.8%.

Take `O=C(COc1coc(CN2CCCC2)cc1=O)Nc1cc(Cl)ccc1Cl`: the INHIBITION is reported as -12.5%.

Turning to `O=S(=O)(NCc1ccccc1Cn1cncn1)N1CCCCCC1`, the INHIBITION turned out to be 34.7%.

`CN1CCCC1CCn1ccnc1-c1nc(-c2ccccc2)no1` (stereo not given): the INHIBITION worked out at 51.8%.

For the compound `O=C(NCc1cn2cccnc2n1)C1CC(=O)N(Cc2ccccn2)C1` (stereo not given), the INHIBITION is given as 37.6%.

On to `CCc1cc(=O)n(CC(=O)N2CCC(C)CC2)c(-c2cccc(F)c2)n1`, for which the INHIBITION turned out to be 17.6%.

Consider `CC(C)CC(=O)N(C)CC(=O)Nc1ccc(Br)cn1`, for which the INHIBITION is 29.7%.

On to `CCN(CC(O)c1ccc(C)cc1)C(=O)NC(C)C` (stereo not given), for which the INHIBITION is given as 17.8%.

For `CC(C)N1CCC(CC(=O)N(C)C(C)c2cncs2)CC1` (stereo not given), the INHIBITION is given as -3.58%.

In the case of `Cc1n[nH]c(C)c1C1CCCN1C(=O)NCC(=O)NC(C)(C)C` (stereo not given), the INHIBITION was 43.3%.

In the case of `Cc1ncsc1CN1CCOC(C)(C(=O)N2CCOCC2)C1` (stereo not given), the INHIBITION is listed as -3.94%.

In the case of `CC(=O)NC1CCCN(c2ccc(C#N)cc2C(F)(F)F)C1` (stereo not given), the INHIBITION is -17.9%.

Consider `Cn1nccc1CCC(=O)N1CCCC(Cc2cccnc2)C1` (stereo not given), for which the INHIBITION is 56%.

For `CC(C)NC(=O)[C@@]12CCO[C@@H]1CCN(Cc1ccco1)C2`, the INHIBITION came out at 60.3%.

On to `COc1ccc2c(c1)CN(CC(=O)NC1CCCC1)CC2`, for which the INHIBITION was -2.48%.

For `CS(=O)(=O)N1CCOCC2(CN(Cc3nccs3)CCO2)C1` (stereo not given), the INHIBITION turned out to be 45.2%.

`N#Cc1cccc(N2CCCC3(C2)CN(c2ncccn2)CCO3)n1` (stereo not given): the INHIBITION worked out at 42.3%.

In the case of `O=C(CCc1ccccc1F)N1CCC(Nc2cccnn2)CC1`, the INHIBITION was 1.78%.

Turning to `COc1cc(N2C[C@H]3CN(C(=O)c4cnccn4)C[C@H]3C2)ncn1`, the INHIBITION was -1.15%.

Regarding `O=C(c1cccc(C2CCNC2)c1)N1CCC(c2ncc[nH]2)CC1` (stereo not given), the INHIBITION is -6.61%.

Regarding `CC(=O)N1CC2(CCCC2)c2ccccc21`, the INHIBITION was found to be 7.21%.

On to `O=C(O)c1cnc(N2CCCC2)nc1COc1ccccc1`, for which the INHIBITION stood at -14.8%.

Turning to `CN(Cc1ccncc1)C1CC2(CCN(c3ncccn3)CC2)C1`, the INHIBITION was found to be 58.7%.

In the case of `Cc1nccn1CCN(C)C(=O)C1CCN(C(=O)C2CCCC2)CC1`, the INHIBITION amounted to 48.9%.

`CC1CCN(CCNC(=O)c2scnc2Cl)CC1`: the INHIBITION is reported as 40.2%.

With `CC(=O)c1ccc(C(=O)NCc2cccnc2N2CCCC(O)C2)s1` (stereo not given), the INHIBITION stood at 69.7%.

As to `O=S(=O)(N1CCOCC1)N1CCCC1Cn1cccn1` (stereo not given), the INHIBITION is on record as -5.71%.

Regarding `Cc1n[nH]c(C)c1CCCN(C)Cc1c[nH]nc1-c1ccc(F)cc1`, the INHIBITION was determined as 40.2%.

For `CN1[C@H](CO)C[C@H](CNCc2ccc(CO)o2)[C@@H]1c1ccccc1F`, the INHIBITION is recorded as 28.7%.

For `O=C(c1ccnnc1)N1C[C@H]2CCC[C@@]2(COCC2CCOCC2)C1`, the INHIBITION was 43.8%.

With `CCOC(=O)N1CCC(NC(C)c2ccccc2-n2cccn2)CC1` (stereo not given), the INHIBITION is given as 17.5%.

For the compound `CN1CCCC1c1ccc(C(=O)Nc2c3c(nn2C)CCC3)s1` (stereo not given), the INHIBITION is reported as 56%.

Take `CCc1ncc2c(n1)CN(CC(=O)Nc1cccnc1)CC2`: the INHIBITION was determined as 19.4%.

`COC(CNC(=O)C1CCN(S(C)(=O)=O)CC1)c1ccc(C)s1` (stereo not given): the INHIBITION was 36.8%.

Regarding `CN(Cc1cnn(C)c1)C(=O)CN1CCCC(Cn2cncn2)C1` (stereo not given), the INHIBITION came out at 7.67%.

Consider `COCCC(=O)N1CC2(CCN(Cc3ccccc3Cl)CC2)C1`, for which the INHIBITION is recorded as 69.5%.

Take `O=C(O)CN1CCC(F)(F)C2(CCN(c3ccccn3)C2)C1` (stereo not given): the INHIBITION came to -4.02%.

Regarding `O=C(c1cc(C2CC2)on1)N1CCC(Oc2ncccc2Br)CC1`, the INHIBITION amounted to 44.2%.

Take `Cc1cc(C)n(CC(=O)N2CCCC2c2cc3cccnc3[nH]2)n1` (stereo not given): the INHIBITION was 9.05%.

As for `O=S1(=O)NC2(CCCN(CCc3ccccc3)C2)COc2ccccc21` (stereo not given), the INHIBITION came out at 24.2%.

For the compound `COc1cc(N2CCCC(c3nccn3CCN(C)C)C2)nc(N)n1` (stereo not given), the INHIBITION is reported as -40.3%.
